Data on 85 compounds can be found in PubChem BioAssay AID1645854 (Buhrlage Lab, Dana-Farber Cancer Institute and Novartis …, 2021).

The campaign covered roughly 47,000 compounds. About 140 (0.3%) were called active. This is one part of a sample in which actives are shown more often than they occur. No stated cut-off is given here; in the data, active means inhibition above about 30%; inactive means the rest.

For this test, the target named is Ubiquitin carboxyl-terminal hydrolase 7 (Homo sapiens) (UniProt Q93009). In words: blocks human USP7 ubiquitin-rhodamine cleavage (AID 1645854). The note with it: purified USP7, Ub-rhodamine cleavage fluorescence; at 20 µM; hits give high values.
Ubiquitin carboxyl-terminal hydrolase 7 (Homo sapiens), sequence (Q93009 whole entry, looked up): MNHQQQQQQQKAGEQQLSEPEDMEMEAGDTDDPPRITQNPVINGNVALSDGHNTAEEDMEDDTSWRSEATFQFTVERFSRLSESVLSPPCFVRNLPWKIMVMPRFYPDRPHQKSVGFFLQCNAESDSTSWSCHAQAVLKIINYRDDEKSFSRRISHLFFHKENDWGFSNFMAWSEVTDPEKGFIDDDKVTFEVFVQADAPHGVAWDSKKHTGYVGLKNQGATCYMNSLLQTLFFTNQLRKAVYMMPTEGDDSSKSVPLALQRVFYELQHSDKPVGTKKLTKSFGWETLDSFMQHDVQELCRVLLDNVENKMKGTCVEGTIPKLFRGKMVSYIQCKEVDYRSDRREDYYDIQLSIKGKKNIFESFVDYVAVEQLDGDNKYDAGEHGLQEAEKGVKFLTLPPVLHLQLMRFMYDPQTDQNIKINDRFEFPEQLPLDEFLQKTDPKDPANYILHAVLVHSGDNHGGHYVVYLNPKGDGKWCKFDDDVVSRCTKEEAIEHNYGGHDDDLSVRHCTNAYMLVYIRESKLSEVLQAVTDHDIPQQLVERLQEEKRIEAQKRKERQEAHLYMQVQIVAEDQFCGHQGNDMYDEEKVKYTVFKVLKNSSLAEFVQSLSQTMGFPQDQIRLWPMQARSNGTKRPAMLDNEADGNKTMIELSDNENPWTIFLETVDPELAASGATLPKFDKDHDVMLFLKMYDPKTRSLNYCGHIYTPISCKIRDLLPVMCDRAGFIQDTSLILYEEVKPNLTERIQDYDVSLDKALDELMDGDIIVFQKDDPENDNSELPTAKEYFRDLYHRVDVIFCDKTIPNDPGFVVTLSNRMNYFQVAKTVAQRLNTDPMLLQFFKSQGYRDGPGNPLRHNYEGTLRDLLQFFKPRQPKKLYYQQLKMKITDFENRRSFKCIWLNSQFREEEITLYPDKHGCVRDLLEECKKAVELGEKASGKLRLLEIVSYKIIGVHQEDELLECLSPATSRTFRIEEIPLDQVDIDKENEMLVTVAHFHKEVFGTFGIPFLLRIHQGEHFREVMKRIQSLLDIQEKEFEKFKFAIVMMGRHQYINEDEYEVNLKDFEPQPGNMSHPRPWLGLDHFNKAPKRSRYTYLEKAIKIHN
Consider `O=C(C1CCNCC1)N1CCN(c2ccccc2F)CC1`, for which the inhibition is 1.05% (inactive).
As for `COc1ccc(-c2nnc(SCC(=O)c3cc(C)ccc3C)o2)cc1OC`, the figure is 9.96% (inactive); as for `C=C1CCC2[C@](C)(CCC[C@]2(C)C(=O)OC)[C@H]1CCc1ccoc1CNCC(=O)O` (stereo not given in full), 1.95% (inactive); as for `COc1ccccc1CNS(=O)(=O)c1ccc2c(c1)C(=O)N(C)c1ncccc1O2`, 1.09% (inactive).
Consider `CCCc1cc(=O)oc2cc(OCC(=O)NCc3ccc(OC)cc3)ccc12`, for which the inhibition was 1.51% (inactive).
Regarding `Cc1cn(C)c(C2CCCN2C(=O)c2cc(C)nc3onc(C)c23)n1` (stereo not given), the inhibition is -2.53% (inactive).
As for `CN(C(=O)COc1ncnc2c1cnn2-c1ccccc1)C1CCCCC1`, the figure is 1.52% (inactive); as for `O=C(Nc1cccc(S(=O)(=O)N2CCCCCC2)c1)c1ccc(N2CCOCC2)c([N+](=O)[O-])c1`, 8.97% (inactive).
As for `COCCn1cnc2c1c(=O)n(CC(=O)Nc1c(C)cc(C)cc1C)c(=O)n2Cc1ccccc1`, the figure is 0.0199% (inactive).
Consider `COc1cc2c(c(OC)c1OC)-c1ccc(N3CCN(Cc4ccccc4)CC3)c(=O)cc1[C@@H](NC(C)=O)CC2`, for which the inhibition was -1.92% (inactive).
Turning to `CN1CCN(c2ccc(CNS(=O)(=O)c3cccc(F)c3)cc2)CC1`, the inhibition was 3.64% (inactive).
As for `Cc1cnn(CC(=O)N2CCCCCC2c2ccncc2)c1` (stereo not given), the figure is -1.92% (inactive); as for `COc1ccc(Cn2c(=O)[nH]c3cc(C(=O)N4CCC(C(N)=O)CC4)ccc3c2=O)cc1`, -1.91% (inactive).
Take `CCCNC(=O)c1nc2c(o1)CN(CC1CC1)C2`: the inhibition is 0.464% (inactive).
On to `CCN(c1ccccc1)S(=O)(=O)c1ccc2c(c1)OC(C)CN2C(C)=O` (stereo not given), for which the inhibition was -10.2% (inactive).
As for `O=C(NCc1ccncc1)c1nc(-c2ccc(N3CCCCC3)nc2)no1`, the figure is -95.1% (inactive); as for `COc1ccc(OC)c(-c2cc(C(=O)N3C[C@@H]4C[C@@]5(C)[C@H](CCC[C@@H]35)N4)[nH]n2)c1`, 1.2% (inactive).
On to `CC1(C)C(=O)Nc2ccc(S(=O)(=O)NCc3ccc(F)cc3)cc21`, for which the inhibition was 1.68% (inactive).
As for `Cc1ccc(C(=O)N2CC(=O)N(Cc3ccc(Cl)cc3)CC(O)C2)cc1` (stereo not given), the figure is -42.1% (inactive); as for `O=C(c1nc(-c2ccc3cc[nH]c3c2)no1)N1CCN(c2nsc3ccccc23)CC1`, 2.44% (inactive).
Regarding `Cc1cc(C(=O)N2CCCC2c2ccccc2C)on1` (stereo not given), the inhibition is 0.669% (inactive).
As for `CCOc1ccc(NC(=O)Cn2c(=O)n(CCC(=O)N3CCc4ccccc4C3)c(=O)c3ccccc32)cc1`, the figure is 3.17% (inactive); as for `Fc1ccc(-c2nn(-c3cccc(F)c3)c3c2cnc2cc4c(cc23)OCO4)cc1`, 8.85% (inactive).
As for `COc1ccc(C(=O)Nc2ccccc2N2CCOCC2)cc1S(=O)(=O)N(C)Cc1ccccc1`, the figure is 2.61% (inactive); as for `O=C(O)COc1cc(O)c2c(=O)cc(-c3ccccc3)oc2c1`, -6.31% (inactive); as for `O=C(Cc1ccccc1)N1CCN(c2cc(C(F)(F)F)nc3ccccc23)CC1`, 6.33% (inactive).
As for `c1cnc(N2CCC3(CCN(Cc4ccc5c(c4)OCO5)CC3)C2)nc1`, the figure is 6.59% (inactive); as for `O=C(Cc1ccccc1)Nc1ccc(-c2nc3cnccc3o2)c(O)c1`, 31.5% (active).
Take `CC(C)NC(=O)N1CC[C@H]2COC(=O)N(Cc3ccccc3)[C@@H]2C1`: the inhibition was 3.45% (inactive).
As for `COC1=C(OC)C(=O)C(C)=C(C)C1=O`, the figure is 3.62% (inactive); as for `COc1ccc(-c2nc3ccccc3c3nnc(SCC(N)=O)n23)cc1`, 6.48% (inactive); as for `COc1cc(C)c(CN2CCC3(CC2)OCCc2cnc(C)nc23)cc1C`, -2.12% (inactive).
As for `COCCNc1nn2c(-c3ccc4ccccc4c3)cnc2s1`, the figure is 1.48% (inactive).
As for `Cc1ccc(C)c(N(C)C(=O)c2cccc3c2SCCC3=O)c1`, the figure is -2.51% (inactive).
`C=C1CCC2[C@](C)(CCC[C@]2(C)C(=O)OC)[C@H]1CCc1ccoc1C[N+](C)(C)Cc1ccccc1` (stereo not given in full): the inhibition is 19.4% (inactive).
As for `CN(C(=O)Cn1c(=O)n(CCCC(=O)N2CCc3ccccc3C2)c(=O)c2ccccc21)C1CCCCC1`, the figure is -62.2% (inactive).
For `CCC(=O)NC(=NCCc1c[nH]c2ccc(Cl)cc12)Nc1nc(C)cc(C)n1`, the inhibition is 6.43% (inactive).
With `O=C(CN(Cc1ccccc1)S(=O)(=O)c1ccccc1)N1CCCCCC1`, the inhibition was -6.83% (inactive).
As to `O=C(c1cccc(F)c1)N1CCN(Cc2cc(=O)c3ccccc3[nH]2)CC1`, the inhibition is 2.84% (inactive).
As for `COc1cccc(CC(NC(C)=O)C(=O)NC2CCN(C(=O)C3CCCCC3)CC2)c1` (stereo not given), the figure is 5.13% (inactive); as for `Cc1c(S(=O)(=O)N2CCCC2)cc(C(=O)Nc2ccccc2F)n1C`, 1.4% (inactive); as for `O=C(NCC1CC1)c1ccc2ccc(N3CCN(c4ncccn4)CC3)n2c1`, -17.3% (inactive).
On to `CC1(C)Cc2c(c(-c3ccco3)nc3sc4c(SCCCc5ccccc5)ncnc4c23)CO1`, for which the inhibition is 56.7% (active).
For `O=C(Nc1ccc(-c2nc3cnccc3o2)c(O)c1)c1ccc(-c2ccccc2)cc1`, the inhibition is 5.05% (inactive).
Regarding `Cc1cccc(N2CCN(C(=O)c3nc4cccnc4n(C)c3=O)CC2)c1C`, the inhibition is -13.2% (inactive).
As for `COc1ccccc1CNC(=O)c1nc(N2CCSCC2)c2cn(C)nc2n1`, the figure is -2.16% (inactive).
`CCOC(=O)C1(C)C=C(Nc2ccc(C(=O)O)c(O)c2)C(=O)N1c1ccccc1` (stereo not given): the inhibition is -4.45% (inactive).
`Cc1cc(-c2cnc(C)nc2C2CCN(C(=O)Cc3ccccc3F)CC2)on1`: the inhibition was 0.853% (inactive).
As for `COc1ccc(C(=O)NC(C(=O)OCC(=O)c2ccc(C)cc2)C(C)C)cc1OC` (stereo not given), the figure is 3.56% (inactive).
Regarding `CCS(=O)(=O)N1CCC(c2nc(C)c(-c3ccnc(C)n3)s2)CC1`, the inhibition was 3.86% (inactive).
As for `COc1ccc(CC(=O)N2CCC3(CC2)OC(C(=O)NCC(C)C)Cn2ccnc23)cc1` (stereo not given), the figure is -0.841% (inactive); as for `COc1ccc(-c2cnc(N(C)C)nc2C2CCCCN2)cc1` (stereo not given), -4.92% (inactive); as for `O=C(COc1ccccc1-c1nnc(-c2ccccc2)o1)Nc1cc(F)ccc1F`, 5.06% (inactive).
Turning to `Cc1nnc(-c2cnn(C)c2N)n1CC1CCCO1` (stereo not given), the inhibition was -0.964% (inactive).
With `CC1CCC(NC(=O)C2(C)Cc3ccccc3C(=O)N2Cc2ccccc2)CC1` (stereo not given), the inhibition was -18.1% (inactive).
As for `Cc1ccc(-c2cc(=O)oc(-c3ccc(Br)cc3)n2)cc1`, the figure is 4.33% (inactive); as for `CC(=O)N1CCC(NC2(Cc3cc(C(C)(C)C)on3)COC2)CC1`, 0.342% (inactive); as for `C/C=C(\C)C(=O)C(C)C1=CC(=O)C2=C(O[C@]3(C)CC[C@@H]4O[C@H](C(C)(C)O)CC[C@@]4(C)[C@@H]3C2)C1=O` (stereo not given in full), -44.6% (inactive).
As for `CN(C)CCNC(=O)c1ccc2ccc(N(C)CC3CC3)n2c1`, the figure is -3.23% (inactive); as for `O=C(Nc1nc(-c2ccc3c(c2)CCN3C(=O)c2ccccc2F)cs1)c1cccnc1`, 26.5% (inactive).
As for `COc1ccc(C2C3CCCCC3(O)CCN2C(=O)/C=C/c2cc(OC)c(OC)c(OC)c2)c(OC)c1` (stereo not given), the figure is 2.72% (inactive).
Regarding `OCCN1CCN(CC(O)COCCOc2ccc(Cl)cc2)CC1` (stereo not given), the inhibition is 6.76% (inactive).
For `COc1ccccc1CNc1ccc2c(cc1=O)[C@@H](NC(C)=O)CCc1cc(OC)c(OC)c(OC)c1-2`, the inhibition is -13.3% (inactive).
Consider `COc1cccc(N2CCN(C(=O)Nc3ccc4c(c3)NC(=O)CO4)CC2)c1`, for which the inhibition is 3.68% (inactive).
For the compound `CC(C)[C@H](Cn1nnc2ccccc21)NC(=O)c1ccc2c(c1)CCN2S(C)(=O)=O`, the inhibition is -1.02% (inactive).
As for `Cc1cc(C)nc(SCc2nnc(Nc3ccccc3)s2)n1`, the figure is 0.95% (inactive); as for `C[C@H](NC(=O)[C@@H]1Cc2c([nH]c3ccccc23)C2c3ccccc3C(=O)N21)C(=O)NC1CC1` (stereo not given in full), -18.8% (inactive); as for `Cc1nn(C)c(Cl)c1C1CCCN1C(=O)c1ccc(C)n(C)c1=O` (stereo not given), 2.77% (inactive).
Take `Cc1cccc(CNC(=O)c2ccc3c(c2)NC(=O)C2CCC(=O)N32)c1` (stereo not given): the inhibition is 1.1% (inactive).
With `CCc1ccc(C(=O)COc2ncnc3scc(-c4ccccc4)c23)cc1`, the inhibition was 4.6% (inactive).
As for `COc1ccc(Cl)cc1NC(=O)C1CC(=O)NC(Nc2ccccc2)=N1` (stereo not given), the figure is -1.4% (inactive).
As for `O=C(NCc1cccnc1)c1cc(-c2ccncc2)n(-c2ccc(F)cc2)n1`, the figure is 0.279% (inactive).
As for `CC(C)n1ncc2c(C(=O)NCc3ccccc3CN(C)C)cc(C3CC3)nc21`, the figure is -0.227% (inactive).
In the case of `COCCN1C(=O)Cc2c(C)nc(C3(C)CCCN(c4ccnc(C)n4)C3)nc21` (stereo not given), the inhibition is -0.762% (inactive).
In the case of `Cc1nn(Cc2ccccc2)c(C)c1C(=O)NS(=O)(=O)c1ccccc1Cl`, the inhibition was 1.27% (inactive).
For the compound `C=C1CCC2[C@](C)(CCC[C@]2(C)C(=O)OC)[C@H]1CCc1ccoc1/C=C/C(=O)O` (stereo not given in full), the inhibition was 37.2% (active).
As for `COc1ccc2[nH]c3c(c2c1)CCN1C(=O)CN(CCc2ccccc2)C(=O)C31C` (stereo not given), the figure is 4.73% (inactive); as for `COc1ccc(CC(=O)N2CCCCC2c2ccc3c(=O)n(C)c(=O)n(C)c3n2)cc1` (stereo not given), 0.092% (inactive); as for `O=C(Nc1ccc2c(c1)CCC2)N1CC2CN(S(=O)(=O)c3ccccc3)CC(C1)O2`, -2.8% (inactive).
For `Cc1ccccc1CS(=O)(=O)Cc1ccc(C(=O)Nc2noc3ccccc23)o1`, the inhibition was 2.52% (inactive).
As for `Cc1c(-c2nn3c(-c4ccco4)nnc3s2)cccc1[N+](=O)[O-]`, the figure is 35% (active); as for `CC(Nc1nnc(Cc2ccccc2)c(=O)[nH]1)c1ccccc1` (stereo not given), 19.7% (inactive).
As for `O=C(COc1cccc2ccc(N3CCC(Cc4ccccc4)CC3)nc12)Nc1cccc(F)c1`, the figure is 5.1% (inactive); as for `Cn1c(CNC(=O)c2ccc(=O)[nH]c2)nc2ccccc21`, 3.71% (inactive).
As for `O=C1NC2(CCN(C(=O)Cc3ccc(F)cc3)CC2)N=C1c1ccc(Cl)cc1`, the figure is -39.3% (inactive).
